CHO-K1 Ca antag: M1 antagonist counterscreen hit in parental CHO-K1 cells; ATP-induced calcium, Fluo-8 fluorescence; inhibition, % at 3 µM; 0.6% of 360,000 active;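 active = inhibition above a per-plate cutoff, the plate's mean sample inhibition plus 3 SD, cut at about 24% in these data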;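 note: 0% = DMSO plus EC80 ATP and 100% = DMSO alone without ATP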
NTR1 ag: activates human neurotensin receptor 1; 0.17% of 330,000 active; NTR1-U2OS beta-arrestin-GFP spot imaging, agonist mode; P30989; activation, % at 20 µM;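 active = activation at or above 40% of the spot to cytoplasm intensity ratio, with at least 20 cells analyzed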;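 note: 0% = DMSO without peptide and 100% = 100 nM NTR1 peptide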
Target sequence (P30989 whole entry, looked up): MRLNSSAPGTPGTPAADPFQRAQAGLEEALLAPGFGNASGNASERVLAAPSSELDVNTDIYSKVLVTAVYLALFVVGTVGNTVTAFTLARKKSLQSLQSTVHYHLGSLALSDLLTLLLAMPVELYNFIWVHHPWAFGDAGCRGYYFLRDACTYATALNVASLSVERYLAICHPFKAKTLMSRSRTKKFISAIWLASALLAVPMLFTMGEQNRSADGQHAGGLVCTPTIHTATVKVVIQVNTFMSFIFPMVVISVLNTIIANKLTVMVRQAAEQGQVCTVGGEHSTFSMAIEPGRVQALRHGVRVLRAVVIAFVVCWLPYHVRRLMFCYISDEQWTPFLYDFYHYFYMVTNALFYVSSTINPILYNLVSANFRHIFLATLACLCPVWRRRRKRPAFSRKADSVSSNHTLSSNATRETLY
CHO-K1 Ca ag: nonselective activator or artifact in parental CHO-K1 cells. AID 602248. activation, % at 3 µM. 0.48% of 360,000 active. Fluo-8 calcium fluorescence; scaled to maximal ATP response, vehicle zero; in the data active = activation above about 15%;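 note: untransfected CHO-K1 host cells lacking M1 receptor as counterscreen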
ANO1 activ: activates or potentiates the mouse TMEM16A chloride channel; Q8BHY3; HEK293 TMEM16A/YFP-H148Q/I152L, iodide quench fluorescence; active compounds read low; B-score at 10 µM; 0.3% of 340,000 active; AID 623877;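 active = fluorescence-ratio B-score plate-corrected deviation score at least 3 library SD below zero, with starting fluorescence score within 5 deviations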;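 note: channel opened by trigger with iodide after compound preincubation; score built on the fluorescence ratio of max minus min over baseline; more negative score means more quench and so TMEM16A activation or potentiation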
M1 PAM parental: counter-screen for M1 PAMs: effect in parental CHO-K1 cells. ATP EC20, Fluo-8 calcium fluorescence; 0% at ATP EC20, 100% at ATP max. activation, % at 3 µM. 0.02% of 360,000 active. AID 602247;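 active = activation above the run cutoff, the mean activation of all test compounds plus 3 SD, cut at about 40% in these data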;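 note: peak over basal fluorescence ratio in a 140 s read after ATP addition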
TMEM16A inh: inhibitors of mouse TMEM16A calcium-activated chloride channel; Q8BHY3; HEK293 TMEM16A/YFP iodide influx fluorescence, ionomycin; normalized B-score (activity score, 25-100; higher = stronger inhibition) at 10 µM; 1.2% of 310,000 active; AID 588511;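 active = ratio plate-corrected score three or more library SD toward inhibition, starting fluorescence score within five deviations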;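 note: score derived from kinetic fluorescence span divided by baseline fluorescence per well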
Active calls of the source: *; i = inactive; · = not tested or not shown. Most compounds without a hit are left out; they make up all but 2.2% or so of the library.

SMILES | CHO-K1 Ca antag | NTR1 ag | CHO-K1 Ca ag | ANO1 activ | M1 PAM parental | TMEM16A inh
COC(=O)c1[nH]c2c(c1C)C(=O)CC(c1ccc(OC)c(OC)c1)C2 (stereo not given) | 11 | 3 | 23* | i | -6 | i
CN(C)/C=C/C(=O)c1ccc(Oc2ncccn2)cc1 | -10 | 0 | 0 | i | 8 | i
CC(C)Cc1ccc(C(C)C(=O)Nc2ccccc2O)cc1 (stereo not given) | 46* | 15 | 38* | i | -8 | 25*
N#CC1=C(SCC(=O)Nc2cccc3cccnc23)NC(=O)C(C#N)C12CCCCC2 (stereo not given) | -7 | 4 | 13 | i | 18 | 100*
O=S(=O)(c1cccs1)N1CCN(C/C=C/c2ccccc2)CC1 | -5 | 2 | 5 | i | 7 | i
CCCCn1nnnc1C(C1CC1)N1CCN(C/C=C/c2ccccc2)CC1 (stereo not given) | -8 | · | 2 | · | -7 | ·
COc1ccc2nc(NC(=O)CN3CCOCC3)sc2c1 | 26* | -3 | 0 | i | -7 | i
COc1ccc(S(=O)(=O)N2CCOCC2)cc1NC(=O)Cc1ccc(F)cc1 | -18 | · | 1 | · | 15 | ·
CC1(C(=O)Nc2ccc(Cl)c(Cl)c2)CCN1Cc1cc2ccccc2o1 (stereo not given) | -15 | · | 1 | · | 30 | ·
O=S(=O)(c1ccc(F)cc1)N1CCC(N2CCCC2)CC1 | 40* | -1 | 0 | i | 5 | i
Cn1c(=O)oc2cc(S(=O)(=O)NCCC(=O)NC3CCCc4ccccc43)ccc21 (stereo not given) | -13 | 2 | 2 | i | 21 | i
CSc1nnc(N2C(=O)C(O)=C(C(=O)c3ccco3)C2c2ccc(F)cc2)s1 (stereo not given) | -4 | · | 2 | -6.6* | -10 | i
CCCCCCCCCCCC(=O)c1c(O)cccc1O | 3 | 1 | 0 | i | 10 | 100*
CC(C)Oc1ccc(S(=O)(=O)N2CCOCC2)cc1NC(=O)C1COc2ccccc2O1 (stereo not given) | -9 | 4 | 4 | i | 3 | ·
CC(C)NC(=S)NC(=O)/C=C/c1cccc2ccccc12 | 1 | 1 | 1 | -6.8* | 23 | i
CCOc1ccccc1-c1cnc(NC)cn1 | 15 | · | 0 | · | -3 | ·
O=C(Nc1cc(Cl)cc(Cl)c1)c1cccnc1 | 4 | 2 | 18* | i | 8 | i
CC(=O)Oc1ccc(-c2nc(-c3cccnc3)no2)cc1 | -5 | 0 | 1 | -15* | 13 | i
Cc1ccc(-n2cccc2/C=C2/C(=N)N3C(=NC2=O)SN=C3S(C)(=O)=O)cc1 | -3 | -1 | 1 | i | 15 | i
CN(c1ccccc1)S(=O)(=O)c1ccc(C(=O)NCc2ccccc2CN2CCCC2)cc1 | 10 | 0 | 17* | i | -13 | ·
CCOc1ccc(S(=O)(=O)Nc2nc3ccccc3nc2Cl)cc1 | -5 | 0 | 1 | i | -10 | i
Nc1ccc(N=Nc2ccccc2)c(N)n1 | -4 | 4 | -1 | i | 12 | i
CCn1cnc2sc(C(=O)N3CCN(Cc4ccc5c(c4)OCO5)CC3)c(C)c2c1=O | · | 0 | · | · | · | 25*
Cc1ccc(NC(=O)COC(=O)Cc2c[nH]c3ccccc23)cc1 | -7 | · | 2 | · | 1 | ·
CCCCNC(=O)C1c2ccccc2OCC(=O)N1CCCN1CCOCC1 (stereo not given) | -13 | · | 0 | · | 11 | ·
SMILES | CHO-K1 Ca antag | NTR1 ag | CHO-K1 Ca ag | ANO1 activ | M1 PAM parental | TMEM16A inh
O=C(O)COc1ccccc1C=NNC(=O)c1ccccc1NS(=O)(=O)c1cccs1 | -13 | 3 | 1 | i | 14 | ·
Cn1c(/C(C#N)=C/c2ccc(-c3ccc(S(N)(=O)=O)cc3)o2)nc2ccccc21 | 17 | · | 22* | i | 14 | i
COCCCNc1nc(SCc2ccccc2)nc2sc3c(c12)CCC3 | 25* | 5 | 0 | i | -5 | i
O=C(NNC(=O)c1ccc(-n2cncn2)c([N+](=O)[O-])c1)c1ccc(Cl)cc1 | 19 | 1 | 0 | i | -21 | i
Cc1cc(C)cc(N2C(=O)C3CCCN3C2=S)c1 (stereo not given) | -7 | -1 | 17* | i | 15 | i
CCC(CC)C(=O)N(C)c1c(C)nc2c(OCc3ccc(Cl)cc3)cccn12 | -10 | · | 1 | · | 6 | ·
COc1cc(/C=C/CN2CCC(C(=O)NC(c3ccc(F)cc3)c3ccc4ccccc4n3)CC2)ccc1OC(C)=O (stereo not given) | -9 | · | 11 | · | 16 | ·
Cc1ccc(OCc2nnc(SCc3nc4ccccc4[nH]3)n2Cc2ccco2)cc1 | 2 | 0 | 8 | i | 8 | 100*
CCC/C=C/c1ccc(CN2C(C(C)C)C(=O)N(Cc3cn(CC4CCCCC4)nn3)CCS2(=O)=O)cc1 (stereo not given) | -17 | · | 1 | · | 18 | ·
CCOC(=O)CSc1cc(C(F)(F)F)nc(-c2ccccn2)n1 | -13 | 4 | 1 | i | 23 | i
c1ccc(-c2nnc3ccc(N4CCCC4)nn23)cc1 | 5 | 2 | 0 | i | 17 | i
Cc1ccc2nc(-c3ccc(Cl)cc3)c(Cc3cccc(Cl)c3)n2c1 | -2 | · | 1 | · | -4 | ·
O=C(NC(=S)Nc1cccc2cc(O)ccc12)c1ccco1 | 10 | 1 | 31* | i | -5 | i
COc1ccc(N2CCN(C(=O)C(Cc3ccccc3)n3cccc3)CC2)cc1 (stereo not given) | 14 | 0 | 2 | -15* | -2 | i
COc1ccc(-c2csc(=NCCO)n2-c2ccccc2)cc1 | -6 | · | 8 | i | -1 | 25*
CCCCCCCCCC[n+]1cccc2c3ccccc3ccc21 | 40* | · | 18* | i | -3 | ·
O=C(O)CC/C(=C\c1ccc(Cl)c([N+](=O)[O-])c1)c1nc2ccccc2s1 | -5 | 3 | -1 | i | 9 | i
COc1cccc(NC(=O)Nc2cc(C)ccc2OC)c1 | -9 | -2 | 0 | i | 14 | i
CC(Oc1ccc2c(-c3ccccc3)cc(=O)oc2c1)C(=O)NC(Cc1c[nH]c2ccc(O)cc12)C(=O)O (stereo not given) | 27* | 8 | 3 | i | -15 | i
CC1(C(=O)NCc2ccccc2)CCC(=O)N1CCc1c[nH]c2ccccc12 (stereo not given) | 31* | · | 1 | · | -9 | ·
Cc1cc(C)cc(Cn2cc(CN3CC(N4CCSCC4)CS3(=O)=O)nn2)c1 (stereo not given) | 1 | · | 0 | · | 0 | ·
C/C(=N/N1CCN(c2ccccc2)CC1)c1cccc([N+](=O)[O-])c1 | -1 | 1 | 1 | i | 8 | i
CCCCCCCCNS(=O)(=O)CCNCc1ccco1 | -2 | · | -1 | · | 10 | ·
CCCN(C(=O)CSc1nnc(-c2ccc3c(c2)OCO3)o1)C1CCS(=O)(=O)C1 (stereo not given) | -5 | · | 0 | · | 0 | ·
CC(=O)Nc1ccc(CN2CCCC(C(=O)c3cccc(C(F)(F)F)c3)C2)cc1 (stereo not given) | -3 | 1 | 3 | i | 20 | i

High-throughput results from PubChem BioAssay.
